SMN2 splice enh: qHTS Assay for Enhancers of SMN2 Splice Variant Expression; HEK293 SMN2-luciferase splicing reporter, luminescence, 30-36 h; Potency, µM (top dose mostly 46.1 µM), for inactives: at the top dose activity change, positive = activation, usual class: activators; AID 1458, 2008; 2.8% of 210,000 active; also: % of control where 0% means no effect; nearly all actives have a fitted effect of over 55% in size
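HEK293 cells carry an SMN2 minigene-luciferase reporter in which exon 7 inclusion puts luciferase in frame. Cells were seeded at 2000 cells/well, attached for 10-12 hours, then exposed to compounds for 30-36 hours at 37C before ONE-Glo luminescence.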
NPC1 promoter act: qHTS Assay for NPC1 Promoter Activators | Huh7 NPC1 promoter luciferase reporter, 24 h | Potency, µM (highest dose often 9.22 µM), without a hit: at the top dose activation, hits mostly activators | 2.4% of 320,000 active; also: % of control where 0% means no effect; nearly all actives have a fitted effect of over 60% in size
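Stably transfected Huh7 (NPC1 promoter→luciferase), 1500 cells/well in Opti-MEM + 10% FBS, 2 h settle, then compound 24 h at 37 °C. Luminescence after 10 min with Amplite reagent.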
ELG1 repair inh: qHTS screen for small molecules that inhibit ELG1-dependent DNA repair in human embryonic kidney (HEK293T) cells expressing luciferase-tagged ELG1 | HEK293T ELG1-luciferase reporter, luminescence, 16 h; DNA damage induced by 5-fluorouridine | Potency, µM (series often up to 46.1 µM), for inactives: at the highest dose activity change, negative = inhibition, hits mostly inhibitors | 2.3% of 330,000 active; also: % is scaled to controls: 0 for no effect and ±100 for the full control effect; nearly all actives have a fitted effect of over 55% in size
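In this reporter screen, reduction of luminescence relative to DMSO vehicle indicated activity. Compounds and 5-fluorouridine were added together to 2,000 cells per well, incubated for 16 hr at 37 °C, then developed with ONE-Glo.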
FLuc counter: qHTS profiling assay for firefly luciferase inhibitor/activator using purifed enzyme and Km concentrations of substrates (counterscreen for miR-21 project); purified FLuc, Km substrates, luminescence inhibition; Luciferin 4-monooxygenase (Photinus pyralis), P08659; 6.9% of 360,000 active; AID 588342, 2011; Potency, µM (doses to about 57.5 µM), without a hit: at the top dose activity change, negative = inhibition, hits mostly inhibitors;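 also: plate controls were vehicle for no effect and reference inhibitor for full effect; nearly all actives have a fitted effect of over 55% in size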
Target sequence (P08659 whole entry, looked up): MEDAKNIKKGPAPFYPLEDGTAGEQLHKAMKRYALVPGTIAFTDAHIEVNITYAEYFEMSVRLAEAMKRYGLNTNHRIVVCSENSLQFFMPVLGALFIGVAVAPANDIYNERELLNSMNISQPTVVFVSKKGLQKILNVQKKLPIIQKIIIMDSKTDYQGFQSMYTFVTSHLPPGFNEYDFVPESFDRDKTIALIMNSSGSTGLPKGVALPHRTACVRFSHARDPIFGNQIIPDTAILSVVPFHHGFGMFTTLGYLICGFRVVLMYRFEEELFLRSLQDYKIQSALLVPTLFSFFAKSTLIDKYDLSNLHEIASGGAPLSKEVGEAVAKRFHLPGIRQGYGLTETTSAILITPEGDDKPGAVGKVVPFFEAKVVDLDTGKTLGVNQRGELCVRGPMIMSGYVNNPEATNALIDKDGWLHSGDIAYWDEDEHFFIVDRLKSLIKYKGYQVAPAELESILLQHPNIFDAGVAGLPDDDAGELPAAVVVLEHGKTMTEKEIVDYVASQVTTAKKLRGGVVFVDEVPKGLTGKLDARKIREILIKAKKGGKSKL
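Purified P. pyralis luciferase, 10 nM final, with Km-level 10 uM D-luciferin and 10 uM ATP in 50 mM Tris acetate pH 7.5, 10 mM Mg acetate, 0.01% Tween-20, 0.05% BSA; 6-point qHTS titration about 60 µM downward; luminescence read.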
Rab9 promoter act: qHTS Assay for Rab9 Promoter Activators. Huh7 Rab9 promoter-luciferase reporter, luminescence, 24 h. Potency, µM (highest dose often 9.22 µM), inactives show at the top dose activation, negative = inhibition, actives largely listed as activators. 2.8% of 320,000 active; also: % of control where 0% means no effect; nearly all actives have a fitted effect of over 60% in size
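Cell-based reporter: Huh7 stable for Rab9 promoter-driven luciferase, plated in reduced-serum medium with 10% FBS at 1500 cells/well, compound-treated 24 h at 37 °C, luminescence read after 10 min reagent.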
ELG1 genotoxic: qHTS screen for small molecules that induce genotoxicity in human embryonic kidney (HEK293T) cells expressing luciferase-tagged ELG1 | 1.3% of 330,000 active | HEK293T ELG1-luciferase reporter, luminescence, 16 h | AID 504466, 2011 | Potency, µM (top dose mostly 46 µM), for the others: top-dose activity change, positive = activation, actives largely listed as activators; also: % of control where 0% means no effect; nearly all actives have a fitted effect of over 60% in size
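Quantitative HTS format in 1536-well plates. HEK293T ELG1-luciferase reporter cells receive test compound and are incubated 16 hr at 37 °C, 5% CO2; ONE-Glo added, 30 min room temperature, then luminescence read.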
* hit, by the source's call; ? = inconclusive; . = no result given; [ ] = dose if it differs, or a comment. Only some compounds are listed: those with a hit (about 9.2% of all), similar ones and a draw of the others. Calls follow the shape of the dose curve; as a rule, active = well fitted curve in the direction sought with a large enough effect; inconclusive = small, poorly fitted or top-dose-only effect, or another doubt; inactive = no such curve, though single readings can be large; an effect the other way counts as inactive or inconclusive. Potency is read from the fitted curve at half-maximal effect.

SMILES	SMN2 splice enh	NPC1 promoter act	ELG1 repair inh	FLuc counter	Rab9 promoter act	ELG1 genotoxic
CC(=O)c1c(C)[nH]c(C(=O)Nc2cccc(S(=O)(=O)N3CCOCC3)c2)c1C	8.9µM*	-2%	?	-3%	1%	?
Nc1nc(CN2CCCCCC2)nc(Nc2ccccc2)n1	7%	7%	4%	0%	-2%	2%
CC(=O)OC1CC(C)N(C(=O)c2ccccc2)c2ccc(C)cc21 (configuration not stated)	?	4%	0%	-1%	1%	21µM*
COc1cc(C(=O)NNC2=CC(=O)CC(C)(C)C2)cc(OC)c1OC	8%	-3%	3%	-2%	-9%	0%
COc1ccc(NC(=O)Nc2ccc(N(C)C)cc2)cc1	13µM*	2.5µM*	?	3µM*	2.2µM*	?
CCCCNC(=O)c1cc(-c2ccc(F)cc2)on1	25µM*	3.5µM*	?	9.5µM*	4µM*	?
Cc1ccc(CN(Cc2ccccc2)C(=S)Nc2ccccc2C)o1	0%	-6%	9%	-3%	1%	1%
Cc1nnc2sc(SCc3ccccc3)nn2c1=O	7%	1%	?	0%	-6%	3%
CCN(Cc1cc2ccc(C)cc2[nH]c1=O)C(=O)c1ccncc1	-6%	-10%	10µM*	6%	-1%	-8%
Cc1ccc(NC(=O)CSc2ccc(-c3sc(-c4ccccc4)nc3C)nn2)cc1F	.	.	.	-6%	.	.
c1ccc(Sc2ncnc3c2oc2ccccc23)cc1	?	?	?	8.5µM*	?	?
CCOC(=O)C1CCN(S(=O)(=O)c2ccc(-c3nc4ccccc4s3)s2)CC1	-28%	30%	?	21µM*	17%	?
O=C(C1COc2ccccc2O1)N1CCCC1 (configuration not stated)	-20%	0%	1%	6%	-5%	-4%
Cc1oc(-c2ccc(-c3ccccc3)cc2)nc1CN(CCO)C(C)C	.	?	?	11µM*	?	?
COc1cc(SC)ccc1C(=O)N(Cc1ccccc1)c1ccccn1	.	0%	?	1%	0%	1%
CN(C)c1cccc(C(=O)N/N=C/c2ccsc2)c1	11µM*	3.2µM*	?	3µM*	3.5µM*	?
Cc1ccc(C(C)C)c(OC/C(O)=C(\C#N)c2nc3ccccc3[nH]2)c1	.	-1%	16µM*	4%	14%	-10%
CCCn1cnnc1CNC(=O)C1CCC(=O)N(CCCc2ccccc2)C1 (configuration not stated)	.	1%	-1%	-1%	0%	2%
Cc1cc2c(=O)oc(-c3ccccc3Br)nc2s1	.	0%	3%	7.6µM*	-3%	2%
CCc1nc2sc3c(O)cc(=O)[nH]c3c2cc1C	.	0%	17%	15µM*	-1%	-1%
COc1cc(NC(=O)c2ccc(Cl)cc2)c2ncccc2c1	.	6%	0%	?	-5%	1%
Cc1cc(C(=O)NNC2CC(=O)N(c3ccc4ccccc4c3)C2=O)c(C)o1 (configuration not stated)	11%	0%	-1%	-11%	-17%	0%
COc1ccc(-c2nc(SCCOc3cc(C)ccc3C(C)C)n3[nH]c(=O)cc3n2)cc1	.	.	.	-9%	.	.
COC(=O)c1ccccc1NC(=O)CSc1nc(Nc2ccccc2)nc(N2CCOCC2)n1	.	0%	?	-2%	-6%	0%
Cc1ccc(OCC(=O)NNc2c3ccccc3nc3ccccc23)cc1	-61%	-19%	?	-11%	-18%	-16%
SMILES	SMN2 splice enh	NPC1 promoter act	ELG1 repair inh	FLuc counter	Rab9 promoter act	ELG1 genotoxic
COc1ccc(Cc2nc(C(=O)NCc3ccccc3OC)cs2)cc1	-14%	-5%	-7%	-12%	-3%	-2%
O=C(NC1CC2CCCC(C1)N2C(=O)Nc1ccc(F)cc1)c1ccccc1 (configuration not stated)	.	-1%	5%	-1%	-8%	0%
O=C(Nc1nnc2n1CCS2)c1ccc(F)cc1F	.	.	.	3%	.	.
Cn1nc(/C=C/c2ccccc2)ccc1=O	13µM*	16%	?	?	3.2µM*	?
CC(C)(C)c1ccc(C(=O)Nc2nnc(SCC(=O)NCC3CCCO3)s2)cc1 (configuration not stated)	.	0.5µM*	?	0.076µM*	0.32µM*	?
CCSc1nncn1/N=C/c1ccc(OC)c(OC)c1	?	8%	?	?	23%	?
CC1CC1C(=O)Nc1ccc(S(=O)(=O)N2CCCCC2)cc1 (configuration not stated)	.	-4%	-19%	2%	-7%	0%
c1ccc(-c2nc(-c3nccc4ccccc34)oc2-c2ccccc2)cc1	.	?	?	6µM*	3.2µM*	?
N#CC(=C1CCCC1)c1nc(-c2ccccc2O)cs1	?	2.8µM*	?	1.3µM*	3.5µM*	3.7µM*
CCS(=O)(=O)N1CCN(c2ccc(C(=O)NC3C4CC5CC(C4)CC3C5)cc2[N+](=O)[O-])CC1 (configuration not stated)	-43%	-7%	12µM*	-1%	-5%	0%
CC1(C)NC(=O)N(CC(=O)OCC(=O)NC(=O)c2ccccc2)C1=O	.	-1%	12%	-2%	0%	-3%
COc1cccc(/C=C/c2ccc3cccc(O)c3n2)c1	.	?	?	1.5µM*	17%	23µM*
COc1ccc(/C=C2/C(=O)ON=C2c2ccccc2)cc1OC	7%	-6%	?	11µM*	-8%	15%
Cc1nc2ccccc2c(=O)n1CCc1ccc(O)cc1	.	-4%	-3%	0%	0%	-4%
O=C(Nc1ccc2c(c1)OCO2)c1cccc2c1C(=O)N(Cc1cccnc1)C2	-4%	-3%	?	15µM*	2%	?
